Mcl1 Bid PPI: Mcl-1/Bid interaction inhibition; TR-FRET Mcl-1/Bid-Dy647 peptide binding, 1536-well; Q07820; inhibition, % at 21.7 µM; AID 1021; actives 0.97% (n = 220,000);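 active = compounds that cut the binding signal by more than half at the single screening dose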;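 note: His-tagged Mcl-1 with europium anti-His antibody binding Bid BH3 peptide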
Mcl-1 Bim block: inhibitors of Bim-Mcl-1 interaction, human. inhibition, % at 10 µM. Bead-based flow cytometry, Bim peptide-Mcl-1 binding. actives 0.1% (n = 190,000). Q07820; in the data active = inhibition above about 40%
MCL1 BIM primary: MCL1-BIM-BH3 interaction inhibition (human); Q07820; GST-MCL1 / FITC-Bim-BH3 fluorescence polarization; inhibition, % at 10.9 µM; actives 0.68% (n = 320,000);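 active = inhibition above the mean inhibition of all tested compounds plus 3 SD, set per campaign, cut at about 40% in these data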;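 note: higher means more loss of mP so more displacement of Bim peptide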
GLD-1 TGE inh: GLD-1-TGE RNA interaction inhibition (C. elegans). purified GLD-1 + fluorescein TGE RNA, fluorescence polarization. AID 2280. inhibition, % at 5.96 µM. actives 0.44% (n = 320,000);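 active = percent inhibition above a per-plate cutoff, the plate mean of test compounds plus 3 SD, cut at about 30% in these data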
Target sequence (Q17339 whole entry, looked up): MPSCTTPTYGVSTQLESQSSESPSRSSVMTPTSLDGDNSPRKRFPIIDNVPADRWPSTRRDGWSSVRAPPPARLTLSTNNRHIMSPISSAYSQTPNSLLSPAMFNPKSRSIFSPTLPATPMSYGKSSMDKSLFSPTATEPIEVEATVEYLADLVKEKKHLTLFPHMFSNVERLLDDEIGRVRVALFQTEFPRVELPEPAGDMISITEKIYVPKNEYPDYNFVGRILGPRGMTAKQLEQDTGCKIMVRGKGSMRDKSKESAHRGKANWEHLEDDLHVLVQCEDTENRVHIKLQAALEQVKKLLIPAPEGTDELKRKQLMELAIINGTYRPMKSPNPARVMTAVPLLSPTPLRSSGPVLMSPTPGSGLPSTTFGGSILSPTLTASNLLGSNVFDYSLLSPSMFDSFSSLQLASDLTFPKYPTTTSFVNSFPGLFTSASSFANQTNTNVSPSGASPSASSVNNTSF
Bcl-xL primary: Bcl-xL (human) inhibition; Q07817; GST-Bcl-xL / FITC-Bim BH3 peptide fluorescence polarization; inhibition, % at 10.9 µM; actives 0.7% (n = 320,000);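 active = inhibition above the mean of all tested compounds plus 3 SD, cutoff set per campaign, cut at about 30% in these data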;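 note: inhibitors lower millipolarization by displacing the labeled peptide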
Target sequence (Q07817 whole entry, looked up): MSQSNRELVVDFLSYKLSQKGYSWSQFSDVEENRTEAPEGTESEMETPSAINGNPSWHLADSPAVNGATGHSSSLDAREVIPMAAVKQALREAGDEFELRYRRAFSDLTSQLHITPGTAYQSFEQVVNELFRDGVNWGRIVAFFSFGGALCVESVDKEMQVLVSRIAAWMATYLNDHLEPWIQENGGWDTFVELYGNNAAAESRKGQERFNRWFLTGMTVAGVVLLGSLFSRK
Mcl1 Noxa PPI: disrupts binding of human Mcl-1 to Noxa peptide | actives 1.5% (n = 220,000) | inhibition, % at 21.7 µM | AID 1022 | TR-FRET Mcl-1/Noxa peptide binding, 2 h;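 active = compounds that cut the protein-peptide binding signal by more than 50% relative to plate controls in a single-dose test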;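 note: His-tagged Mcl-1 with rhodamine Noxa BH3 peptide and terbium anti-His antibody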
BCLXL inh confirm: counter-screen for MCL1 inhibitors: confirmation of human Bcl-xL inhibitors; shares compounds with MCL1 BIM primary; GST-Bcl-xL / FITC-Bim BH3 peptide FP binding; inhibition, % at 10.9 µM; actives 54% (n = 1,700); AID 2166;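 active = inhibition above a cutoff equal to the mean inhibition of all tested compounds plus 3 SD, cut at about 30% in these data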
MCL1 BIM confirm: confirmation of human MCL1 and BIM-BH3 interaction inhibitors. shares compounds with MCL1 BIM primary. GST-MCL1 / FITC-Bim-BH3 fluorescence polarization. inhibition, % at 10.9 µM. actives 61% (n = 1,700). AID 2168;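 active = inhibition above the average of all tested compounds plus 3 SD, cut at about 40% in these data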
A number is an active result; . = inactive; / = not tested or not shown; + = active, no number; ! = not active in a repeat. Rows were chosen to be rich in hits. Some 2.3% of all compounds tested hit in one or more screens of this group.

SMILES | Mcl1 Bid PPI | Mcl-1 Bim block | MCL1 BIM primary | GLD-1 TGE inh | Bcl-xL primary | Mcl1 Noxa PPI | BCLXL inh confirm | MCL1 BIM confirm
COc1ccc(CC(C)NCCC(c2ccccc2)c2ccccc2)cc1 (stereo not drawn) | / | / | . | . | . | / | / | /
COC(=O)C1=C(c2ccc(OC)c(OC)c2)C[C@@H]2CC[C@H]1N2C(=O)NCC1CC1 | / | / | . | . | . | / | / | /
O=C1NC(=O)N(c2ccccc2F)C(=O)/C1=C/c1ccc(Sc2nc3ccccc3[nH]2)o1 | . | . | 59 | . | 54 | 66 | 41 | 66
O=C1NC(=O)N(Cc2ccc(F)cc2)C(=O)/C1=C\c1ccc([N+](=O)[O-])s1 | . | / | 40 | . | . | 93 | . | 44
COc1ccc(CCNCC2CCCO2)cc1 (stereo not drawn) | / | / | . | . | . | / | / | /
COC(=O)C1=C(c2ccc(C(C)=O)cc2)C[C@@H]2CC[C@H]1N2C(=O)NCc1ccc(C(F)(F)F)cc1 | / | / | . | . | . | / | / | /
CCOc1cccc(OCC)c2c(C)[n+](CC3CCCO3)c(C)c1-2 (stereo not drawn) | . | . | 62 | 32 | 53 | . | . | .
C=C1C2[C@H](OC(C)=O)[C@@H]3CC(=O)[C@]4(C)OC[C@@]3(C)[C@@]4(O)[C@@H](OC(C)=O)[C@H](OC(C)=O)[C@@]2(COC(=O)c2ccccc2)[C@@H](OC(C)=O)C[C@@H]1O (stereo partly drawn) | / | / | . | . | . | / | / | /
CCN(CC)CCC(=O)O[C@H]1CC[C@]2(C)C3CC[C@@]4(C)C(CC[C@]4(C)O)C3CC[C@H]2C1 (stereo partly drawn) | / | / | / | . | / | / | / | /
O=C1NC(=S)NC(=O)C1=Cc1ccc2c(c1)CCN2CCCCl | . | / | 74 | . | . | 100 | . | .
C=CCN1CC[C@]23c4c5ccc(O)c4O[C@H]2C(=O)CC[C@@]3(O)[C@H]1C5 | . | . | . | . | . | . | / | /
Nc1c2c(nc3ccccc13)CCN(Cc1ccccc1)C2 | / | / | + | 97 | 167 | / | 72 | 101
O=C1NC(=O)N(c2ccccc2)C(=O)/C1=C/c1ccc(Sc2ccccc2)o1 | . | . | . | . | . | . | / | /
CC1C2Cc3ccc(O)cc3[C@]1(C)CCN2CCc1ccccc1 (stereo partly drawn) | / | / | / | . | / | / | / | /
Oc1c(Cl)c(Cl)c(Cl)c(Cl)c1Cl | / | / | 53 | . | . | / | . | .
CCN1/C(=C\C=C\C2=[N+](CC)c3ccccc3C2(C)C)C(C)(C)c2ccccc21 | . | . | + | + | + | . | + | +
Cc1ccc(/C=C2/Sc3ccc(C(=O)N4CCC5(CC4)OCCO5)cc3NC2=O)cc1 | / | / | 125 | 75 | 106 | / | 108 | 131
O=C1NC(=O)N(c2cccc(Cl)c2)C(=O)/C1=C\c1ccc(Sc2nc3ccccc3[nH]2)o1 | . | . | 181 | . | 91 | 52 | . | 41
O=[As](O)(O)c1ccc(N=Nc2ccc(O)cc2)cc1 | . | / | / | / | / | . | / | /
O=C1C(Cl)=CC(=Nc2ccc(O)cc2)C=C1Cl | / | / | 44 | . | . | / | 40 | 60
CC(C)[C@H]1C(=O)N2CCC[C@H]2[C@]2(O)O[C@](NC(=O)[C@@H]3C=C4c5cccc6[nH]cc(c56)C[C@H]4N(C)C3)(C(C)C)C(=O)N12 | . | . | + | 129 | 153 | . | 106 | 128
O=[N+]([O-])c1ccc2nc(N3CCNCC3)ccc2c1 | / | / | . | . | . | / | / | /
CN1CCC2(CC1)C(C#N)=C(N)NC(S)=C2C#N | . | . | 118! | . | 42 | . | 90 | 104
COc1ccc(N2C(=O)NC(=O)/C(=C\c3ccc([N+](=O)[O-])s3)C2=O)cc1 | . | . | 41 | . | . | 51 | 44 | 55
CCOC(=O)c1c(C)n(Cc2ccccc2)c2ccc(OCC(O)CNC(C)(C)C)cc12 (stereo not drawn) | / | / | . | . | . | / | / | /
SMILES | Mcl1 Bid PPI | Mcl-1 Bim block | MCL1 BIM primary | GLD-1 TGE inh | Bcl-xL primary | Mcl1 Noxa PPI | BCLXL inh confirm | MCL1 BIM confirm
O=c1[nH]c(=S)[nH]c(O)c1/C=C1/C=c2ccccc2=N1 | / | / | 92 | . | 68 | / | 135 | 170
C[C@]12CCC3C(CC[C@H]4C[C@H](O)CC[C@]34C)C1[C@@H](O)[C@@H](O)[C@@H]2O (stereo partly drawn) | / | / | / | . | / | / | / | /
C#C[C@]1(O)[C@H](O)CC2C3CC[C@H]4C[C@@H](O)CC[C@]4(C)C3CC[C@@]21C (stereo partly drawn) | / | / | / | . | / | / | / | /
O=c1[nH]c(=S)n(-c2ccc(Cl)cc2)c(O)c1C=Nc1ccc(N2CCOCC2)cc1 | . | . | + | . | 166 | . | 185 | +
C=CCN1CCc2cccc3c2[C@H]1Cc1ccc(O)c(O)c1-3 | / | / | 43 | . | . | / | 33 | 67
CN(C)[C@@H]1C(=O)C(C(N)=O)=C(O)[C@@]2(O)C(=O)C3=C(O)c4c(O)ccc(Cl)c4[C@@](C)(O)[C@H]3C[C@@H]12 | / | / | . | . | . | / | / | /
O=c1[nH]c(O)c(/C=C2\C=Nc3ccc(OCc4ccccc4)cc32)c(=O)[nH]1 | / | / | 188 | 46 | 167 | / | 126 | 153
COC(=O)C1=C(c2ccc(OC)c(OC)c2)C[C@@H]2CC[C@H]1N2C(=O)NC(C)C | / | / | . | . | . | / | / | /
COC(=O)C1=C(c2ccc(-c3ccccc3)c(F)c2)C[C@@H]2CC[C@H]1N2C(=O)NC1CCCCC1 | / | / | . | . | . | / | / | /
O=C(CCC(=O)N1C[C@H]2C[C@@H](C1)c1cccc(=O)n1C2)NCc1ccc(F)cc1 | / | / | . | . | . | / | / | /
CC[N+](CC)(CC)CC | . | / | 50 | . | . | . | . | .
CCOc1cccc(CNCCc2c(C)[nH]c3ccc(OC(F)(F)F)cc23)c1O | / | / | . | . | . | / | / | /
CC(=O)O[C@@H]1CC[C@]2(C)C3CC[C@]4(C)C(=O)[C@H](O)CC4C3[C@@H](OC(C)=O)C[C@H]2C1 (stereo partly drawn) | / | / | / | . | / | / | / | /
C[C@]12CC[C@H](O)CC1=CC(=O)C1C2CC[C@]2(C)C(=O)[C@H](O)CC12 (stereo partly drawn) | / | / | / | . | / | / | / | /
O=C1NC(=O)N(c2ccc3c(c2)OCO3)C(=O)/C1=C\c1ccc(-c2ccccc2C(=O)O)o1 | . | / | . | . | . | . | / | /
COC(=O)C1=C(c2ccc(-c3ccccc3)c(F)c2)C[C@@H]2CC[C@H]1N2C(=O)NCCc1ccccc1 | / | / | . | . | . | / | / | /
CN(C)[C@@H]1C(=O)C(C(N)=O)=C(O)[C@@]2(O)C(=O)C3=C(O)c4c(O)cccc4[C@@](C)(O)C3C[C@@H]12 (stereo partly drawn) | / | / | 51 | . | . | / | . | .

Bioassay records (PubChem BioAssay)
